Records with an inconclusive call do not appear. The source made the active and inactive calls. How the source made its calls: active means hit-call score of the fitted dose curve at least 0.9, where 1 is the maximum; inconclusive means response in the unintended direction; inactive means score below 0.9.

What is called AC50 is the concentration giving half of the maximal activity seen.

human Neonicotinoid receptor (NNR), CHRNA2 (gene 1135), sequence (Q15822 whole entry, looked up): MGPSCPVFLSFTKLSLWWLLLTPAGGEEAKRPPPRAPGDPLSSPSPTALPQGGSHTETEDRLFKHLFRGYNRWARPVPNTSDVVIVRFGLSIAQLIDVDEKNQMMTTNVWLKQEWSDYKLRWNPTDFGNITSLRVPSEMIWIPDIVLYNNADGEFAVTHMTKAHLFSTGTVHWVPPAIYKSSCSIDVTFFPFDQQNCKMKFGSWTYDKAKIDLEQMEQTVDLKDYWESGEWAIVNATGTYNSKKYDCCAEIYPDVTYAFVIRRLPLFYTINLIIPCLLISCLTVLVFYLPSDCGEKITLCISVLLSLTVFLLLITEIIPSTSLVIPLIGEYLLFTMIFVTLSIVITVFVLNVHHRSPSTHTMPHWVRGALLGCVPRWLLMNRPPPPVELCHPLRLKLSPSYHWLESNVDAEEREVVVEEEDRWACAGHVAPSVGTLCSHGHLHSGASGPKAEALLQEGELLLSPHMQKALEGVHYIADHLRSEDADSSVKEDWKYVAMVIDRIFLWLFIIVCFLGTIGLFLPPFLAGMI

The assay addresses human Neonicotinoid receptor (NNR), CHRNA2 (gene 1135) (UniProt Q15822). The assay is described as follows: NVS_LGIC_hNNR_NBungSens: NovaScreen (NVS) Ligand-Gated Ion Channel Assay for human Neonicotinoid receptor (NNR) (AID 2283313). As for the experimental part:
NVS_LGIC_hNNR_NBungSens is a biochemical, single-readout assay that uses extracted gene-proteins from Human neuroblastoma membrane cells in a tissue-based cell-free assay. Measurements were taken 2 hours after chemical dosing in a 48-well plate.NVS_LGIC_hNNR_NBungSens is one of one assay component(s) measured or calculated from the NVS_LGIC_hNNR_NBungSens assay. It is designed to make measurements of radioligand binding, a form of binding reporter, as detected with scintillation counting signals by Filter-based radiodetection technology.Data from the assay component NVS_LGIC_hNNR_NBungSens was analyzed into 1 assay endpoint. This assay endpoint, NVS_LGIC_hNNR_NBungSens, was analyzed in the positive analysis fitting direction relative to DMSO as the negative control and baseline of activity. Using a type of binding reporter, loss-of-signal activity can be used to understand changes in the binding as they relate to the gene CHRNA2. Furthermore, this assay endpoint can be referred to as a primary readout, because the performed assay has only produced 1 assay endpoint. To generalize the intended target to other relatable targets, this assay endpoint is annotated to the ion channel intended target family, where the subfamily is ligand-gated ion channel.
Binding assays used specific radioligands (tritiated, iodinated) with non-radioactive competitive displacement ligands in agonist or antagonist protocols (as indicated) and various reference compounds and inhibitors to titrate specific binding to receptors and transporters. Most enzyme assays (CYPs, kinases, phosphatases, proteases, HDACs) used recombinant protein and specific substrates (fluorescence mostly, some colorimetric and radioactive) and inhibitors, followed by a biochemical separation of substrate and product. All assays for the biochemical HTS were initially run in duplicate at a single concentration (10 uM for CYP450 assays and 25 uM for all others). Assay-chemical combinations meeting a pre-defined threshold (e.g., 30% inhibition and other criteria defined below) were then run in singleton concentration-response format with maximum concentration of 20 uM for CYPs and 50 uM for all others. Each assay was run with positive and negative controls, and concurrent controls on every plate. The follow-up (secondary) screen tested active chemical-pairs in concentration series, as well as a few additional assays not tested in the primary screen, some selected negative inactives, and several cases re-run in the concentration series for confirmatory purposes.
Consider `NCCOCCOCCN`, for which the molecule was classed as inactive. The same measure, in the same setting: then `CCN(CC)CCNc1ccc(CNC=O)c2sc3ccc(OC)cc3c(=O)c12`, with “inactive”. As to `Cc1cc(SC2=C(O)C[C@@](CCc3ccc(N)cc3)(C(C)C)OC2=O)c(C(C)(C)C)cc1CO`, the half-maximal activity concentration (AC50) is 13.1 µM (active). With `S=C(S)NCCNC(=S)S.[Mn+2].[S-]C([S-])=NCCN=C([S-])[S-].[Zn+2]`, the molecule was called inactive. Take `CN(C)CCCN1c2ccccc2Sc2ccc(Cl)cc21`: the AC50 was 35.7 µM (active).

Turning to `Cc1[nH]cnc1C[C@H]1CCc2c(C)c3ccccc3n2C1=O`, the result was inactive. On the same count and under the same terms, to `COc1cc(C(=O)NC2CCN(C)CC2)ccc1Nc1ncc2c(n1)N(C1CCCC1)CC(F)(F)C(=O)N2C` belongs “inactive”; to `CNS(=O)(=O)c1cc(C(=O)N2CCC(CCN3C4CCC3CC(n3c(C)nc5ccccc53)C4)(c3cccc(F)c3)CC2)c(Cl)cc1F` (stereo unspecified), “inactive”. `CCCCCCCCCCCC[N+](C)(C)C`: the AC50 was 13.3 µM (active). With `COc1cccc(-c2ccc(/C=C\CN3CCCCCC3)cc2Cl)c1`, the AC50 is 22.6 µM (active). In the case of `S=C([S-])NCCNC(=S)[S-].[Mn+2]`, the call was inactive. With `COc1cc(S(=O)(=O)O)c(C)cc1N=Nc1c(O)ccc2cc(S(=O)(=O)O)ccc12`, the AC50 was 16.7 µM (active). Same read-out and setting: to `Cn1cnc2c1c(=O)[nH]c(=O)n2C` belongs 15.4 µM (active); to `O=C(c1ccc(OCCN2CCCCC2)cc1)c1c(-c2ccc(O)cc2)sc2cc(O)ccc12`, 16.7 µM (active); to `O=c1[nH]c2ccc(S(=O)CCN3CCC(Cc4ccc(F)cc4)CC3)cc2o1` (stereo unspecified), 5.31 µM (active). Same read-out and setting: to `NC(=O)N(O)[C@@H]1C=C[C@H](Oc2cccc(Oc3ccc(F)cc3)c2)C1` belongs 41.2 µM (active); to `CCCOC(=O)NCCCN(C)C`, 7.3 µM (active). In the case of `Clc1cc(Cl)c2c(c1)N=C1CCCCCN1C2`, the AC50 was 1.98 µM (active). As for `CN1CCC[C@H]1c1cccnc1`, the AC50 is 1.3 µM (active). On the same count and under the same terms, to `CCCCCCCC(=O)O` belongs 37.4 µM (active); to `COc1ccc(OC(F)(F)F)cc1CN[C@H]1CCCN[C@H]1c1ccccc1`, 25 µM (active).

For the origin of these results see PubChem BioAssay (EPA / NIEHS).
